GLP1R cytotox: cytotoxic in the GLP-1 receptor inverse agonist counter-screen; Potency, µM (series often up to 38.3 µM), for the others: at the top dose activity change, negative = inhibition, usual class: inhibitors; actives 0.13% (n = 410,000); AID 624418; HEK293 cAMP-luciferase reporter cells, luminescence, 24 h;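 also: loss of luciferase light is scored as toxicity; % is scaled to controls: 0 for no effect and ±100 for the full control effect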
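Step one: seed cells (200 cells/uL, DMEM with 10% Nu serum, 1% pen-strep). Step two: 12-hour incubation at 37 deg C. Step three: pin 23 nL compound, incubate 24 hr. Step four: add luciferase reagent, read luminescence 12 min later.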
GLP-1R agonist: agonists of human GLP-1 receptor. P43220. HEK293 GLP-1R CRE-luciferase, luminescence, 4-6 h; cells express a hypersensitive GLP-1R form. Potency, µM (series often up to 45.6 µM), for inactives: at the top dose activation, most hits filed as activators. actives 0.007% (n = 380,000). AID 624172; also: % of control where 0% means no effect
Target sequence (P43220 whole entry, looked up): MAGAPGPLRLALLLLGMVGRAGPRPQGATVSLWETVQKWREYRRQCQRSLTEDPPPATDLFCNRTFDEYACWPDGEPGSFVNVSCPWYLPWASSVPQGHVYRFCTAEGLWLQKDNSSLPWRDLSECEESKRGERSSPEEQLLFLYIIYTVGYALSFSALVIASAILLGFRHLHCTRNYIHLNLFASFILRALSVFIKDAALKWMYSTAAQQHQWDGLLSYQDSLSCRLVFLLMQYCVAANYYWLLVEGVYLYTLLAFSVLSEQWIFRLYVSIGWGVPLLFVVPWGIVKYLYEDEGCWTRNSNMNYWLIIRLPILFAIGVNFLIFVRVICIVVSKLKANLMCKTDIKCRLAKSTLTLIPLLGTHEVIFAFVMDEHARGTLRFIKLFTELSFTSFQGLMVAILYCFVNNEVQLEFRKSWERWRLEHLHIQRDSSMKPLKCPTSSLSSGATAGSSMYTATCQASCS
GLP1R inv ag: inverse agonists of human GLP-1 receptor | HEK293 GLP-1R CRE-luciferase, luminescence, 24 h; GLP-1R form is constitutively active | Potency, µM (series often up to 38.3 µM), inactives show top-dose activity change, negative = inhibition, actives largely listed as inhibitors | actives 1.6% (n = 410,000); also: % is scaled to controls: 0 for no effect and ±100 for the full control effect; nearly all actives have a fitted effect of over 55% in size
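Luminescence readout: a drop in cAMP-driven luciferase signal flags inverse agonism at a constitutively active GLP-1R stably expressed in HEK293. Compound exposure lasted 24 hr at 37 deg C, 5% CO2.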
PTHR1 agonist: agonists of human PTHR1 parathyroid hormone receptor; Q03431; actives 0.075% (n = 410,000); HEK293 GP2 PTHR1 cells, GloSensor cAMP luminescence, 1 h; Potency, µM (titrated, usually from 115 µM), without a hit: at the highest dose activation, hits mostly activators; also: nearly all actives have a fitted effect of over 55% in size
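HEK-293-derived GP2 cells expressing PTHR1 and a GloSensor cAMP reporter, 3,000/well, plated overnight, given luciferin plus IBMX (each 0.5 mM as added) for 1 h at 37 °C, then compound for 1 h at 37 °C. Luminescence was read after 15 min at room temperature.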
Starred values were filed as active, the others as inactive; i = inactive; ? = inconclusive; . = no result given; [ ] = another dose, or the depositor's remark. This is a sample that favours compounds with a hit; in the whole collection about 1.7% have one here. Calls follow the shape of the dose curve; as a rule, active = well fitted curve in the direction sought with a large enough effect; inconclusive = small, poorly fitted or top-dose-only effect, or another doubt; inactive = no such curve, though single readings can be large; an effect the other way counts as inactive or inconclusive. Potency is read from the fitted curve at half-maximal effect.

SMILES	GLP1R cytotox	GLP-1R agonist	GLP1R inv ag	PTHR1 agonist
C[N+]1(CCF)[C@@H]2CC[C@@H]1CC(OC(=O)C(O)(c1ccccc1)c1ccccc1)C2 (some centres not stated)	.	11%	.	.
N=c1c2c(-c3ccccc3)c(-c3ccccc3)n(Cc3ccco3)c2ncn1CCCN1CCOCC1	?	1%	?	-13%
c1ccc(C2(N3CCCCC3)CCCCC2)cc1	-1%	4%	6%	-17%
CCOc1ccc(-c2cc(C(=O)N3CCN(S(=O)(=O)c4cc(Cl)ccc4OC)CC3)[nH]n2)cc1	-13%	.	?	-3%
COc1ccc(NC(=O)CCn2cnc3onc(-c4ccc(F)cc4)c3c2=O)cc1OC	-15%	.	?	-19%
Cc1csc2nc(COC(=O)c3ccccc3NC(=O)c3ccc(F)cc3)cc(=O)n12	-4%	.	11%	-37%
CCOC(=O)c1ccc(N2C(=O)c3n[nH]c(-c4cccs4)c3C2c2ccc(C(C)(C)C)cc2)cc1 (configuration not stated)	3%	-1%	9%	-56%
COc1cccc(C(=O)N/N=C(/c2ccccc2)c2ccccn2)c1	?	-7%	7.9µM*	-4%
COc1cc(NC(=O)c2csc(N)n2)cc(C(=O)Nc2cccc(C(F)(F)F)c2)c1	?	0%	4µM*	-85%
COc1cccc(/C=N/NC(N)=S)c1OCc1ccccc1Cl	?	10%	11µM*	0%
COC(=O)C1=C(c2ccc(OC(F)(F)F)cc2)C[C@@H]2CC[C@H]1N2C(=O)NC1CCCCC1	9%	2%	13µM*	i
O=C1[O][Sb-]23[O]C(=O)C([O]2)C2[O][Sb-]4([O]C(=O)C([O]4)C1[O]3)[O]C2=O	.	2%	.	.
Cc1cccc(N(C)S(=O)(=O)c2cc(-c3cnc(C4CC4)o3)ccc2C)c1	-1%	.	4%	-56%
COc1cc(NC(=O)c2cc3cc4ccc(C)cc4nc3o2)cc(OC)c1OC	-11%	3%	1%	-65%
O=C(c1cc(F)ccc1F)C1CCCN(Cc2cccc(Cl)c2)C1 (configuration not stated)	6%	11%	10µM*	-29%
Cc1ccc(S(=O)(=O)NCCC(=O)Nc2ccc(Cl)cc2C(=O)c2ccccc2)cc1	11%	8%	11µM*	-16%
COc1ccccc1CNCC(=O)Nc1cc(S(=O)(=O)N2CCCCC2)ccc1C	3%	3%	?	-17%
CC[C@H](O)C(C[C@H](C)N(C)C)(c1ccccc1)c1ccccc1	.	8%[96 µM]	.	.
Cc1nc(N2N=C3/C(=C/c4ccc(F)cc4)CCCC3C2c2ccc(F)cc2)sc1C(=O)N(C)C (configuration not stated)	410%	-4%	10µM*	-21%
CCCCn1c(=N)n(CC(O)COc2ccccc2)c2ccccc21 (configuration not stated)	?	2%	8.9µM*	-14%
COc1ccc2c(c1)C(c1ccc(N(CCCl)CCCl)cc1)=NCC2	-30%	17%	10µM*	i
CCOC(=O)[C@]12Cc3cc(C)ccc3[C@H]1N(Cc1ccccc1)C(=O)c1ccccc12	1%	-1%	?	-23%
C[C@H]1[C@@H]2Cc3ccc(O)cc3[C@]1(C)CCN2CCc1ccccc1	.	4%[96 µM]	.	.
O=[N+]([O-])c1cccnc1N1CCC(c2cc(-c3cccc(C(F)(F)F)c3)n[nH]2)CC1	?	-5%	8.9µM*	-4%[57.5 µM]
CC1=C(N2CC2)C(=O)C(CO)=C(N2CC2)C1=O	0.79µM*	-37%	?	i
SMILES	GLP1R cytotox	GLP-1R agonist	GLP1R inv ag	PTHR1 agonist
Fc1ccc(C2=CCN(C(c3ccc(Cl)cc3)c3nnnn3Cc3ccccc3)CC2)cc1 (configuration not stated)	1%	8%	5.6µM*	-3%
COc1ccccc1-c1ncn(Cc2cccc(-c3ccccc3)c2)c1CC(C)C	?	-3%	?	-36%
C=CCC1=C(C)C(OC(=O)C2C(C=C(C)C)C2(C)C)CC1=O (configuration not stated)	.	0%[96 µM]	.	.
O=C1C=CC(=O)C2C1C1(Cl)C(Cl)=C(Cl)C2(Cl)C1(Cl)Cl (configuration not stated)	?	-3%	3.2µM*	-18%
CCc1ccccc1NC(=O)C1CCCN(c2ncnc3onc(C)c23)C1 (configuration not stated)	8%	.	10%	-66%
CC1(C)CC/C(=C\c2ccc(Cl)cc2)C1(O)Cn1cncn1 (configuration not stated)	.	5%[96 µM]	.	.

Source: PubChem
